Records with an inconclusive call do not appear. Entries that show only a call come without a potency. Values without a mark were called inactive. Active and inactive are the calls of the source. Unless noted, calls follow the shape of the full dose curve.
Columns and labels:
[1] = qHTS for Inhibitors of the Functional Ribonucleoprotein Complex (vRNP) of Lassa (LASV) Arenavirus: LASV Primary Screen - GLuc reporter signal (AID 1347082; calls by dose curve; tested in HEK293 reporter line; also: nearly all actives have a fitted effect of over 60% in size)
[2] = qHTS for Inhibitors of the Functional Ribonucleoprotein Complex (vRNP) of Lassa (LASV) Arenavirus: Viability assay - alamar blue signal for LASV Primary Screen (AID 1347083; calls by dose curve; tested in HEK293 reporter line; also: nearly all actives have a fitted effect of over 80% in size)
[3] = qHTS for Inhibitors of the Functional Ribonucleoprotein Complex (vRNP) of Lymphocytic Choriomeningitis Arenaviruses (LCMV): Viability assay - alamar blue signal for LCMV Primary Screen (AID 1347085; calls by dose curve; tested in HEK293 reporter line; also: nearly all actives have a fitted effect of over 80% in size)
[4] = biological target: Nucleoprotein (Lymphocytic choriomeningitis virus (strain Armstrong)) (UniProt P09992); assay: qHTS for Inhibitors of the Functional Ribonucleoprotein Complex (vRNP) of Lymphocytic Choriomeningitis Arenaviruses (LCMV): LCMV Primary Screen - GLuc reporter signal (AID 1347086); also: nearly all actives have a fitted effect of over 70% in size
Chain of Nucleoprotein (Lymphocytic choriomeningitis virus (strain Armstrong)) (P09992 whole entry, looked up): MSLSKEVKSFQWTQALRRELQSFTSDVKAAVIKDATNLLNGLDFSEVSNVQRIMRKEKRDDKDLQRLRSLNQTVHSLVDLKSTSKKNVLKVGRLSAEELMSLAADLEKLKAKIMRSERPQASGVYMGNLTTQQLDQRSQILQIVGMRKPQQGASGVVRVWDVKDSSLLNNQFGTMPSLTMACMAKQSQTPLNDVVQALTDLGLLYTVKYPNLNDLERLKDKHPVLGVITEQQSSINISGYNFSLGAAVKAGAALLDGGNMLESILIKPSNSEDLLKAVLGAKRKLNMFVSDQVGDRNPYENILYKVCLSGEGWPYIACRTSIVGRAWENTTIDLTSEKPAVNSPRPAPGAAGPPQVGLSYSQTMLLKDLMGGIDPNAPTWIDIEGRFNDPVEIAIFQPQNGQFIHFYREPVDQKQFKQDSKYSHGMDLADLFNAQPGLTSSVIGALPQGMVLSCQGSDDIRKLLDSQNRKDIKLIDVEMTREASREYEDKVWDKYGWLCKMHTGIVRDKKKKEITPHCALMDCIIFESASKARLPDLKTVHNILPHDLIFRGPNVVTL
Potency is read from the fitted curve at half-maximal effect.

SMILES: CNC[C@H](O)c1cccc(O)c1
- Potency [1]: inactive
- Potency [2]: inactive
- Potency [3]: inactive
- Potency [4]: inactive

SMILES: CC(C)(C)c1cc(C=O)cc(C(C)(C)C)c1O
- Potency [1]: inactive
- Potency [2]: inactive
- Potency [3]: inactive
- Potency [4]: inactive

SMILES: O=C(c1ccccc1)c1ccccc1
- Potency [1]: inactive
- Potency [2]: inactive
- Potency [3]: inactive
- Potency [4]: inactive

SMILES: Cc1oc(=O)oc1COC(=O)[C@@H]1N2C(=O)[C@@H](NC(=O)[C@H](N)c3ccccc3)[C@H]2SC1(C)C
- Potency [1]: inactive
- Potency [2]: inactive
- Potency [3]: inactive
- Potency [4]: inactive

SMILES: NC(=O)NC(=O)Cc1ccccc1
- Potency [1]: inactive
- Potency [2]: inactive
- Potency [3]: inactive
- Potency [4]: inactive

SMILES: CC1(C)Oc2ccc(C#N)cc2[C@@H](N2CCCC2=O)[C@@H]1O
- Potency [1]: inactive
- Potency [2]: inactive
- Potency [3]: inactive
- Potency [4]: inactive

SMILES: CC(CCc1ccc(O)cc1)NCCc1ccc(O)c(O)c1 (stereo not given)
- Potency [1]: inactive
- Potency [2]: inactive
- Potency [3]: inactive
- Potency [4]: inactive

SMILES: CC(C)(C)c1ccc(O)cc1
- Potency [1]: inactive
- Potency [2]: inactive
- Potency [3]: inactive
- Potency [4]: inactive

SMILES: CCN1CCCC1CNC(=O)c1cc(S(=O)(=O)CC)c(N)cc1OC (stereo not given)
- Potency [1]: inactive
- Potency [2]: inactive
- Potency [3]: inactive
- Potency [4]: inactive

SMILES: CCC(C)(CN(C)C)OC(=O)c1ccccc1 (stereo not given)
- Potency [1]: inactive
- Potency [2]: inactive
- Potency [3]: inactive
- Potency [4]: inactive

SMILES: Cc1ccc(S(=O)(=O)NC(=O)NC2CCCCCCC2)cc1
- Potency [1]: inactive
- Potency [2]: inactive
- Potency [3]: inactive
- Potency [4]: inactive

SMILES: CCn1ccc(NS(=O)(=O)c2ccc(N)cc2)nc1=O
- Potency [1]: inactive
- Potency [2]: inactive
- Potency [3]: inactive
- Potency [4]: inactive

SMILES: CC(C)(Oc1ccc(Cl)cc1)C(=O)O
- Potency [1]: inactive
- Potency [2]: inactive
- Potency [3]: inactive
- Potency [4]: inactive

SMILES: CN1C(C)(C)CCCC1(C)C
- Potency [1]: inactive
- Potency [2]: inactive
- Potency [3]: inactive
- Potency [4]: inactive

SMILES: OC[C@@H](O)[C@@H](O[C@@H]1O[C@H](CO)[C@H](O)[C@H](O)[C@H]1O)[C@H](O)[C@@H](O)CO
- Potency [1]: inactive
- Potency [2]: inactive
- Potency [3]: inactive
- Potency [4]: inactive

SMILES: COc1ccc(/C(C)=C/C(=O)O)c(OC)c1
- Potency [1]: inactive
- Potency [2]: inactive
- Potency [3]: inactive
- Potency [4]: inactive

SMILES: Cc1onc(-c2ccccc2)c1C(=O)Cl
- Potency [1]: inactive
- Potency [2]: inactive
- Potency [3]: inactive
- Potency [4]: inactive

SMILES: OCCN1CCN(CC/C=C2/c3ccccc3Sc3ccc(C(F)(F)F)cc32)CC1
- Potency [1]: inactive
- Potency [2]: inactive
- Potency [3]: inactive
- Potency [4]: inactive

SMILES: CCN(CC)CCOC(=O)c1ccc(N)cc1
- Potency [1]: inactive
- Potency [2]: inactive
- Potency [3]: inactive
- Potency [4]: inactive

SMILES: Cc1cc(=O)oc2cc(O[C@@H]3SC[C@@H](O)[C@H](O)[C@H]3O)ccc12
- Potency [1]: inactive
- Potency [2]: inactive
- Potency [3]: inactive
- Potency [4]: inactive

SMILES: Nc1ccc(S(=O)(=O)Nc2ccccn2)cc1
- Potency [1]: inactive
- Potency [2]: inactive
- Potency [3]: inactive
- Potency [4]: inactive

SMILES: CCCCC(CC)CN1CN(CC(CC)CCCC)CC(C)(N)C1 (stereo not given)
- Potency [1]: inactive
- Potency [2]: inactive
- Potency [3]: inactive
- Potency [4]: inactive

SMILES: C[N+](C)(C)CC(O)CC(=O)[O-] (stereo not given)
- Potency [1]: inactive
- Potency [2]: inactive
- Potency [3]: inactive
- Potency [4]: inactive

SMILES: COc1ccc(/C=N/NC(=O)c2ccncc2)cc1OC
- Potency [1]: inactive
- Potency [2]: inactive
- Potency [3]: inactive
- Potency [4]: inactive

SMILES: O=C(O)Cn1cnnn1
- Potency [1]: inactive
- Potency [2]: inactive
- Potency [3]: inactive
- Potency [4]: inactive

SMILES: CN1C(C(=O)Nc2ccccn2)=C(O)c2ccccc2S1(=O)=O
- Potency [1]: inactive
- Potency [2]: inactive
- Potency [3]: inactive
- Potency [4]: inactive

SMILES: O=C(O)CN(CCN(CC(=O)O)CC(=O)O)CCN(CC(=O)O)CC(=O)O
- Potency [1]: inactive
- Potency [2]: inactive
- Potency [3]: inactive
- Potency [4]: inactive

SMILES: CCOC(=O)O[C@]1(C(=O)OCCl)CC[C@H]2[C@@H]3CCC4=CC(=O)C=C[C@]4(C)[C@H]3[C@@H](O)C[C@@]21C
- Potency [1]: inactive
- Potency [2]: inactive
- Potency [3]: inactive
- Potency [4]: inactive

SMILES: CN(c1nccc(=O)[nH]1)C1CCN(c2nc3ccccc3n2Cc2ccc(F)cc2)CC1
- Potency [1]: inactive
- Potency [2]: 30600 nM (active)
- Potency [3]: inactive
- Potency [4]: inactive

SMILES: CCOC(=O)c1cnc2c(cnn2CC)c1NN=C(C)C
- Potency [1]: inactive
- Potency [2]: inactive
- Potency [3]: inactive
- Potency [4]: inactive

SMILES: CC[C@H](C)[C@H](N)C(=O)O
- Potency [1]: inactive
- Potency [2]: inactive
- Potency [3]: inactive
- Potency [4]: inactive

SMILES: O=C(CCCl)NCc1ccccc1
- Potency [1]: inactive
- Potency [2]: inactive
- Potency [3]: inactive
- Potency [4]: inactive

SMILES: Cc1cc(=O)n(-c2ccccc2)n1C
- Potency [1]: inactive
- Potency [2]: inactive
- Potency [3]: inactive
- Potency [4]: inactive

SMILES: CNCc1ccccc1
- Potency [1]: inactive
- Potency [2]: inactive
- Potency [3]: inactive
- Potency [4]: inactive

SMILES: CCN1CCC[C@H]1CNC(=O)c1c(O)c(Cl)cc(Cl)c1OC
- Potency [1]: inactive
- Potency [2]: inactive
- Potency [3]: inactive
- Potency [4]: inactive

SMILES: CCCCCCCCCCCCCCCCOP(=O)([O-])OCC[N+](C)(C)C
- Potency [1]: inactive
- Potency [2]: inactive
- Potency [3]: inactive
- Potency [4]: inactive

SMILES: Cc1nnc(SCC2=C(C(=O)O)N3C(=O)[C@@H](NC(=O)Cn4cnnn4)[C@H]3SC2)s1
- Potency [1]: inactive
- Potency [2]: inactive
- Potency [3]: inactive
- Potency [4]: inactive

SMILES: CC1(C)OC(=O)NC1=O
- Potency [1]: inactive
- Potency [2]: inactive
- Potency [3]: inactive
- Potency [4]: inactive

SMILES: O=c1[nH]c(=O)n([C@H]2O[C@H](CO)[C@@H](O)[C@@H]2O)cc1/C=C\Br
- Potency [1]: inactive
- Potency [2]: inactive
- Potency [3]: inactive
- Potency [4]: inactive

SMILES: CC(C)Cc1ccc(CC(=O)O)cc1
- Potency [1]: inactive
- Potency [2]: inactive
- Potency [3]: inactive
- Potency [4]: inactive

SMILES: O=C(CN1CCNCC1)NC1CCCCC1
- Potency [1]: inactive
- Potency [2]: inactive
- Potency [3]: inactive
- Potency [4]: inactive

SMILES: Cc1c(NC(C)C)c(=O)n(-c2ccccc2)n1C
- Potency [1]: inactive
- Potency [2]: inactive
- Potency [3]: inactive
- Potency [4]: inactive

SMILES: CC(=O)N(CC(O)CO)c1c(I)c(C(=O)NCC(O)CO)c(I)c(C(=O)NCC(O)CO)c1I (stereo not given)
- Potency [1]: inactive
- Potency [2]: inactive
- Potency [3]: inactive
- Potency [4]: inactive

SMILES: Cc1cc2c(cc1CC(=O)c1sccc1S(=O)(=O)Nc1onc(C)c1Cl)OCO2
- Potency [1]: inactive
- Potency [2]: inactive
- Potency [3]: inactive
- Potency [4]: inactive

SMILES: C#CCC(Cc1cnc2nc(N)nc(N)c2n1)c1ccc(C(=O)N[C@@H](CCC(=O)O)C(=O)O)cc1 (stereo not given in full)
- Potency [1]: 544 nM (active)
- Potency [2]: 273 nM (active)
- Potency [3]: 217 nM (active)
- Potency [4]: 306 nM (active)

SMILES: C=CC(N)CCC(=O)O (stereo not given)
- Potency [1]: inactive
- Potency [2]: inactive
- Potency [3]: inactive
- Potency [4]: inactive

SMILES: CN1CCN2c3ncccc3Cc3ccccc3C2C1 (stereo not given)
- Potency [1]: inactive
- Potency [2]: inactive
- Potency [3]: inactive
- Potency [4]: inactive

SMILES: NC(CS)C(=O)O (stereo not given)
- Potency [1]: inactive
- Potency [2]: inactive
- Potency [3]: inactive
- Potency [4]: inactive

SMILES: O=C(O)c1ccccc1OP(=O)(O)O
- Potency [1]: inactive
- Potency [2]: inactive
- Potency [3]: inactive
- Potency [4]: inactive

SMILES: C[C@@H]1O[C@@H](OC[C@H]2O[C@@H](Oc3c(-c4ccc(O)c(O)c4)oc4cc(O)cc(O)c4c3=O)[C@H](O)[C@@H](O)[C@@H]2O)[C@H](O)[C@H](O)[C@H]1O
- Potency [1]: inactive
- Potency [2]: inactive
- Potency [3]: inactive
- Potency [4]: inactive

SMILES: CN=C(N)NC(=O)Nc1c(C)cccc1C
- Potency [1]: inactive
- Potency [2]: inactive
- Potency [3]: inactive
- Potency [4]: inactive

SMILES: CCCCC(CC)COC(=O)c1ccccc1O (stereo not given)
- Potency [1]: inactive
- Potency [2]: inactive
- Potency [3]: inactive
- Potency [4]: inactive

SMILES: COc1ccc(-c2cc(=O)c3c(O)cc(O[C@@H]4O[C@H](CO[C@@H]5O[C@@H](C)[C@H](O)[C@@H](O)[C@H]5O)[C@@H](O)[C@H](O)[C@H]4O)cc3o2)cc1O
- Potency [1]: inactive
- Potency [2]: inactive
- Potency [3]: inactive
- Potency [4]: inactive

SMILES: Cc1ccc(Cl)c(Nc2ccccc2C(=O)O)c1Cl
- Potency [1]: inactive
- Potency [2]: inactive
- Potency [3]: inactive
- Potency [4]: inactive

SMILES: COc1cc(C(=O)N2CCCCCCC2)cc(OC)c1OC
- Potency [1]: inactive
- Potency [2]: inactive
- Potency [3]: inactive
- Potency [4]: inactive

SMILES: O=C(COCCOCCOCC(=O)Nc1c(I)cc(I)c(C(=O)O)c1I)Nc1c(I)cc(I)c(C(=O)O)c1I
- Potency [1]: inactive
- Potency [2]: inactive
- Potency [3]: inactive
- Potency [4]: inactive

SMILES: OCCc1ccccc1
- Potency [1]: inactive
- Potency [2]: inactive
- Potency [3]: inactive
- Potency [4]: inactive

SMILES: CC1c2ccccc2CN1NC(=O)c1ccc(Cl)c(S(N)(=O)=O)c1 (stereo not given)
- Potency [1]: inactive
- Potency [2]: inactive
- Potency [3]: inactive
- Potency [4]: inactive

SMILES: COc1ccnc(CS(=O)c2nc3ccc(OC(F)F)cc3[nH]2)c1OC (stereo not given)
- Potency [1]: inactive
- Potency [2]: inactive
- Potency [3]: inactive
- Potency [4]: inactive

SMILES: CC1COc2c(N3CCN(C)CC3)c(F)cc3c(=O)c(C(=O)O)cn1c23 (stereo not given)
- Potency [1]: inactive
- Potency [2]: inactive
- Potency [3]: inactive
- Potency [4]: inactive
